Compound activity as filed in PubChem.
A selection: hits, their analogues and other compounds. The true share with any hit is near 1.4%.
PTAP TSG101 blk – blocks PTAP/TSG101 interaction to inhibit HIV-1 budding. Potency, µM (series often up to 115 µM), for the others: at the top dose activity change, negative = inhibition, most hits filed as inhibitors. Fluorescence polarization, FITC-PTAP peptide / Tsg101 binding. Q99816. 340,000 tested, under 10 active; active = well fitted inhibition curve with a large enough effect in the main read-out, with a control signal flat, not every such curve was filed as active; inconclusive = small, poorly fitted or top-dose-only effect, or effect the other way, or a change in a side signal; inactive = no such curve, though single readings can be large or run the other way; also: potency is read from the fitted curve at half-maximal effect; % of control where 0% means no effect
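Steps: Tsg101 binding domain dispensed (10 uM final), compounds pinned in DMSO, FITC-labeled PTAP-motif peptide added (50 nM final); after 20 min binding at room temperature, polarization measured.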
Akt phos inh – inhibitors of Akt phosphorylation | Neuro2A IGF-stimulated pAkt S473 HTRF, 20 min; hits give low values | activity change, % for hits at 50 µM | 0.32% of 360,000 active; in the data active = activity change below about -80%; inconclusive = mostly about -51% to -80%; also: % is scaled to controls: 0 for no effect and ±100 for the full control effect
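Neuro2A cells in DMEM with 0.5% FBS, overnight at 37 deg C, given compound at single 50 µM final, then IGF (6 nM final) for 20 min at 37 deg C. Lysed; phospho-Akt Ser473 by HTRF after 24 h, 665/615 ratio.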
12-LOX inh – blocks human arachidonate 12S-lipoxygenase; purified 12hLO, xylenol orange hydroperoxide absorbance; Potency, µM (top dose mostly 108 µM), for inactives: at the top dose activity change, negative = inhibition, most hits filed as inhibitors; 1.1% of 580,000 active; also: potency is read from the fitted curve at half-maximal effect; % is scaled to controls: 0 for no effect and ±100 for the full control effect
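Purified human 12hLO at 150 nM in 25 mM Hepes, 0.01% Triton X-100, pH 7.0, preincubated 15 min at room temperature with compound. Reaction started with 40 uM arachidonic acid, 30 min at room temperature. Hydroperoxide measured by Fe-xylenol orange, 573/405 nm absorbance ratio.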
Vif-A3G inh – blocks the Vif interaction with human APOBEC3G; HeLa A3G-eYFP + Vif (tagged APOBEC3G with the HIV-1 protein that degrades it), YFP fluorescence, overnight; Q9HC16; AID 602310; 0.076% of 410,000 active; Potency, µM (titrated, usually from 46.1 µM), inactives show at the top dose activity, negative = active, usual class: inhibitors; also: potency is read from the fitted curve at half-maximal effect; % is scaled to controls: 0 for no effect and ±100 for the full control effect; nearly all actives have a fitted effect of over 60% in size
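Read-out is eYFP fluorescence (Ex 488/Em 500-530) from Vif-expressing HeLa A3G-eYFP cells; more signal means A3G escaped Vif-mediated degradation. Cells plated overnight, compound pinned in, incubated overnight at 37 deg C.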
S-ASM inh – inhibitors of human secretory acid sphingomyelinase. Potency, µM (doses to about 57.5 µM), for inactives: at the highest dose activity change, negative = inhibition, most hits filed as inhibitors. P17405. placental ASM, HMU-PC fluorogenic substrate, 60 min. 0.006% of 340,000 active. AID 504937; also: potency is read from the fitted curve at half-maximal effect
Target sequence (P17405 47-631 limits assumed): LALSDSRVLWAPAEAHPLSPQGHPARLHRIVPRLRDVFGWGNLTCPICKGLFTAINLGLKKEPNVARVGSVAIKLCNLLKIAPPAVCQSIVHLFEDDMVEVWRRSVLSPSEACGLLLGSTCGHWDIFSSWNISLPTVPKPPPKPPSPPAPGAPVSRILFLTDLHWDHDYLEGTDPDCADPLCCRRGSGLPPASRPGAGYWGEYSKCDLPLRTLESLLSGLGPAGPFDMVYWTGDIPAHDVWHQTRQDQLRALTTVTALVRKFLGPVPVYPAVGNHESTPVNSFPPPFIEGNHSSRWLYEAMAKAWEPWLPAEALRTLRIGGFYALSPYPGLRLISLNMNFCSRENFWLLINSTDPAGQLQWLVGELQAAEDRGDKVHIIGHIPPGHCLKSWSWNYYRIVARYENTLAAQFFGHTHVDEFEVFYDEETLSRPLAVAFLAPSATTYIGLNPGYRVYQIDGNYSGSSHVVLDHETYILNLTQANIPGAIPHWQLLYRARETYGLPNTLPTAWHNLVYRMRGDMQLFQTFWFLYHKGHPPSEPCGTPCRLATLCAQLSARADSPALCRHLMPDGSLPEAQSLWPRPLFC
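qHTS format. ASM enzyme prepared from human placenta hydrolyses the fluorogenic substrate HMU-PC0 (9 uM final) over 60 min at 37 °C after a 10 min compound preincubation.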
Vif-A3F inh – inhibitors of Vif-A3F interaction. 0.2% of 390,000 active. HeLa A3F-eYFP + Vif (tagged APOBEC3F with the HIV-1 protein that degrades it), YFP fluorescence increase. AID 602313. Potency, µM (highest dose often 46.1 µM), for inactives: top-dose activity, negative = active; also: potency is read from the fitted curve at half-maximal effect; % of control where 0% means no effect; nearly all actives have a fitted effect of over 65% in size
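Fluorescence increase (Ex 488/Em 500-530) after overnight compound treatment at 37 deg C flags inhibition of Vif-driven A3F-eYFP loss in stable HeLa A3F-eYFP/Vif cells seeded overnight beforehand.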
The depositor's hits bear a star; i = inactive; ? = inconclusive; nt = not tested or not shown; ! = repeats disagree; [ ] = another dose, or the depositor's remark. Unless noted, calls follow the shape of the dose curve; as a rule, active = well fitted curve in the direction sought with a large enough effect; inconclusive = small, poorly fitted or top-dose-only effect, or another doubt; inactive = no such curve, though single readings can be large; an effect the other way counts as inactive or inconclusive.

SMILES	PTAP TSG101 blk	Akt phos inh	12-LOX inh	Vif-A3G inh	S-ASM inh	Vif-A3F inh
CCN(c1ccccc1)S(=O)(=O)c1ccc(C(=O)NC2CCCCCC2)cc1	nt	nt	-15.8%	nt	nt	nt
CCS(=O)(=O)N1CC2(CN(C(=O)Cc3ccccn3)[C@@H](CO)c3[nH]c4cc(OC)ccc4c32)C1	nt	nt	-27.7%	nt	nt	nt
CCOc1ccc(OCCSc2nnc(-c3ccccc3Cl)n2CCCOC)cc1	nt	nt	8.7%	nt	nt	nt
Cc1ccccc1C(=O)NC(=S)NCc1ccccc1	-3.7%	i	?	-0.3%	-2.3%	-10.6%
COCCn1nnnc1C(c1ccc2ncccc2c1)N1CCN(c2ccccc2F)CC1 (stereo unspecified)	-13.4%	-103.6%*	?	0.8%	-1.7%	-2.1%
O=C1CC(c2cc(Cl)ccc2F)c2c(n3c(nc4ccccc43)[nH]c2=O)N1 (stereo unspecified)	nt	nt	6.7%	nt	nt	nt
O=C(NC(=S)NC1CCCCC1)c1ccccc1	-0.1%	i	35.5µM*	-6.1%	-0.8%	-8.7%
COc1ccc(C)cc1Nc1n[n+](-c2ccccc2)c(-c2cc([N+](=O)[O-])cc(OC)c2O)s1	?	i	nt	-9.2%	-1.7%	22.4µM*
Cc1ccsc1C(=O)N1CCC2(CC1)NC(=O)N(c1cccc(Cl)c1)N2	nt	nt	1.26µM*	nt	nt	nt
CCC/C=C/c1ccc(CN2C(C(C)C)C(=O)N(Cc3cn(Cc4ccco4)nn3)CCS2(=O)=O)cc1 (stereo unspecified)	nt	i	44.7µM*	-8.0%	nt	-10.6%
O=C(O)CCC(=O)Nc1sc2c(c1C(=O)Nc1ccccc1)CCCCC2	-1.4%	i	14.1µM*!	0.7%	3.4%	0.8%
COc1ccccc1NC(=S)NCCSc1ccc(Cl)cc1	-3.7%	i	2.3%	0.3%	4.0%	-0.7%
Nc1nc(CN2CCN(C(=O)c3ccc(Cl)cc3)CC2)nc2ccccc12	nt	nt	10.0%	nt	nt	nt
O=C(O)c1c(Cl)c(Cl)c(Cl)c(Cl)c1C(=O)N1CCOCC1	-0.9%	i	11.2µM*	-0.4%	3.7%	-8.2%
Cc1cc(NC(=O)Nc2nnc(N(C)Cc3ccccc3)s2)ccc1Br	nt	nt	?	12.6µM*	nt	?
CN1CC(=O)N(C2CCCNCC2)Cc2c(NC3CCCCC3O)ncnc21 (stereo unspecified)	nt	nt	-23.0%[6.33 µM]	nt	nt	nt
CCN(CC)c1ccc(/C=C/c2ccnc3ccccc23)cc1	nt	nt	nt	11.2µM*	nt	nt
Cc1ccc(C2C(C(=O)c3ccco3)=C(O)C(=O)N2c2nnc(C)s2)cc1 (stereo unspecified)	-8.9%	i	?	-4.2%	-2.0%	6.9%
Cc1c(OCC(F)(F)F)ccnc1CS(=O)c1nc2ccccc2[nH]1 (stereo unspecified)	5.3%	i	12.2µM*!	-0.7%	-0.4%	-0.7%
CN(Cc1ccccc1)C(=O)C1CCC(C(=O)N(C)Cc2ccccc2)CC1 (stereo unspecified)	nt	nt	-28.1%	nt	nt	nt
CC(=O)c1cnc(-c2cccc(Cl)c2)s1	0.4%	i	0.0%	-0.2%	0.4%	4.9%
COc1cc(C2C(C#N)=C(N)Oc3cc(C)n(CCc4ccccc4)c(=O)c32)cc2c1OCO2 (stereo unspecified)	-0.3%	-87.9%*	?	-1.0%	6.3%	-1.5%
COc1ccc(OC)c(/C=N/O)c1	nt	nt	-34.6%	nt	nt	nt
C[S+](=O)([O-])c1cccc(CN2CC(COc3ccccc3)C3(C2)CN(c2ccccc2)C3)c1 (stereo unspecified)	nt	nt	-0.4%	nt	nt	nt
O=C(C1=Cc2cc(Cl)ccc2OC1)N1CCN(S(=O)(=O)c2cc(F)ccc2F)CC1	nt	nt	39.8µM*	nt	nt	nt
COc1ccc(-n2cc(CNCc3cccnc3)c(-c3cccc(F)c3)n2)cc1	-1.9%	i	-2.9%	-0.6%	5.4%	4.3%
